From PubChem BioAssay AID1508600 (Functional Genomics Laboratory (NCATS/FGL), 2020) come the findings set out here.

Hit rate of the full screen: of about 53,000 sequences, about 3,700 (7%) were called active. This is one part of a sample in which actives are shown more often than they occur. Unmarked numbers belong to inactive results.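 Rule for the calls: active = gene knockdowns whose robust z-score for IL-1 alpha signal is at least 2 or at most -2, so actives lie on both sides; inactive = the rest.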

The test is described as follows: Components of the Cytosolic LPS Sensing Pathway: Gene Identification via Genome-wide siRNA Screen.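 Note: robust z of the log signal after scaling to non-targeting control siRNA wells of the plate.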 Conditions: RAW264.7 macrophages, IL-1a HTRF, actives lie on both sides, screened at 100 nM (by protocol), cells primed 5 h with Pam3CSK4 first. In short, it runs like this: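 Three distinct siRNAs per gene were tested singly at 100 nM in RAW264.7 macrophages. Following Pam3CSK4 priming and 24 hour LipidA transfection, IL-1a secretion was read by HTRF.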
In the case of GGUAUGCACUCACACCAGATT against Mus81, the z-score was 0.73.
As for GCGAUUGGCAGAUUGCUACTT against Tmem47, the z-score is 1.01.
The result for GGGAACUCGAACAAGAAUUTT against Six1 reads 1.11.
With GAAAUUCUUCCAGUGGAAGTT against Lrp2bp, the z-score is 0.958.
The value for GGAAAUCAGUGAACAUCUUTT against Tshr was 0.525.
The result for GGGAAGAAAUCCAAGAAGATT against Cnpy3 reads -0.836; that for GCAUUUCGUCAGGGCAAAATT against Fuca1, -0.515; that for GGCAAAUUAUUAGUACAGUTT against Gabpa, 1.41.
The result for GGAACCUAUGGAAGGCGUATT against Ino80b reads 2.64 (active); that for GGUGCAUGCACUGAAGAAGTT against Mpv17, 1.39; that for CGUAGUACCCAUGAAUUACTT against Adora2a, 4.87 (active).
Turning to CCUUACCACUUGAAGAUGGTT against Ephx1, the z-score was -1.2.
The result for GGUGUGUGGUGUUAAAAAATT against Mybph reads -0.81.
On to GGGUUUUUGUCAAAUCUGUTT against Ttc5, for which the z-score is -2.24 (active).
The result for CCAUGUAUGCCUCAACAUATT against Ltf reads 0.517.
The result for GGAUUCACGAGCAUAAGCUTT against 1700020D05Rik reads -1.31; that for GCUGUCUCUACGUUGGAGATT against Adamts2, 0.145.
The value for GGCAACUUUGAAGUCUUGATT against Dntt was -0.488; that for GGUCCUACAUCUCCUUCGATT against Cars was -0.194.
Take GGCACAGAAUAUCCACCACTT against Olfr283: the z-score was -1.01.
The result for GGAAGAAGACACAAAAAAUTT against Rcan3 reads 3.53 (active); that for CCUUAAACAGCUUUUCAGATT against Dync2h1, 0.472; that for CCAUUUGACAAGACUGCCATT against Ppp6r1, 0.921.
The value for GGCAAAAGCACUGAAGAGATT against Ar was -0.63; that for CCUGUGAGGCCAUUGAUUCTT against Acsbg1 was -1.33; that for GGACCUAAGCAUUUUACAUTT against Traf2 was -0.143.
The value for CCAACUAAUCCCAUAUUCCTT against Tmem43 was 0.0511; that for GAGUUGGCUCGAAACUGCCTT against Fbxl15 was 3.54 (active); that for GGAGAUUUCCCGACUUAACTT against Tnip2 was 1.68.
For GCCAUUGGAGUAUAUCUUGTT against Olfr873, the z-score was -0.273.
The value for GGUGCCCAUGCUUGUAGGATT against Cstdc1 was 2.03 (active).
The result for GGCUUCUUUAUGUUUCCUUTT against Usp48 reads -1.46.
GGCGUGAAGAAGUUUGAUGTT against Pklr: the z-score was -0.431.
The result for GGACAAAUACCACAAGUUGTT against Simc1 reads 2.13 (active); that for CCACUGGUUCACCUAUAAUTT against Psma5, 0.092; that for GGACUGAUAGAGGACUUCCTT against Bloc1s6, -0.56.
For the sequence CCAAGAAUGCCCAGCAAGUTT against E4f1, the z-score was 2.39 (active).
For GUGGAAAAUUGAAGGGACGTT against Ndufb3, the z-score is 3.69 (active).
GGAUGAACAACUCUAGGCCTT against Mafk: the z-score was -0.736.
Consider CCAUCUACCAUAAACUGUATT against Spata6, for which the z-score is 0.175.
The result for CGGAAUCUGACUGGUAUCGTT against Banp reads -1.21; that for GGCCAAGAAAAACUACUAUTT against Kcnk5, -0.706.
The value for AAAAGCUUCACCUAACUAUTT against Ascc1 was 1.73.
Turning to GGCAGUCACUGGCUAAAUGTT against Ugt2a1, the z-score was 2.13 (active).
On to GCACCCAAACUUAAAAUAGTT against Spink10, for which the z-score is -0.69.
For GGACGUGGAAAACCACAGUTT against Nphp4, the z-score was 0.0474.
The result for GGUUCAACAAAACAGGCUUTT against Serpina1f reads -1.01.
The value for CGAUUCCUUUGUAACGAAATT against Aldh5a1 was 1.04; that for GGAAGUUACAGAUGUGGCUTT against Nog was -0.879; that for GCCGUAUGGCAGGUAUUUUTT against Tmem266 was 3.27 (active).
The value for GCUUAUGUUGUUGUGCAUUTT against Zfyve21 was 0.362; that for GGAUAACCUAAUGUAGAUATT against Nphs2 was -0.0675; that for GGCUUACAAAAAGUACAUCTT against Tpt1 was 4.36 (active).
Take GGACCCUCUAGAUGACCAATT against Trem2: the z-score is -1.09.
For the sequence GCAUUCAGAAAGUGUAUAATT against Tspan3, the z-score was -0.0953.
The value for GGUUGUCGCCAGAAUCAAGTT against Slc9a3r2 was 2.28 (active).
The result for CCCUGAAACCUCGGUGUUUTT against Vmac reads 1.34; that for GCCCAAAAAUACUGGAUAUTT against Atp6ap2, -2.
As to GCUGGAAACCCGUAUACUATT against Krt23, the z-score is 2.16 (active).
The value for GGCUUUUGGAGAAAAAGGATT against Nus1 was 1.92; that for GGUCCAGAAGCAGAUGCUUTT against Zdhhc15 was -0.174; that for GGAUGUAUGAUGCAGUUAUTT against Olfr1211 was 1.89.
In the case of CGAUGCUGACUGAGAUCAUTT against Rad23a, the z-score was 1.39.
The result for GGGAAAGACUCAAGGUCCUTT against Olfr586 reads 0.774.
Consider CCUCCCUAAUGGUCCAUUATT against Cyp2j13, for which the z-score is -0.517.
With GGUGGAACAGUGGAAUUCGTT against Grhpr, the z-score was 2.41 (active).
As for CCGACUCCAGUUGAAUGUUTT against Tgif2, the z-score was -0.572.
Take GCUAAUACUGAAAUCGAUGTT against Ccdc73: the z-score is 1.02.
The value for GGUUGGACUGACUAUCCAUTT against Olfr984 was 1.02.
The value for GGGUGAAGUAGGUGAAAAATT against H2-M10.6 was -0.361; that for GGCAUUUAGUAAAACCCUUTT against Rnf144a was -2.43 (active); that for GCACGUACCUGAUAGUCCUTT against Daglb was -0.976.
Consider GGUGUUUUCUGUGCUGUGATT against Klhdc3, for which the z-score is -1.55.
The result for GGACAUAUUUCCAACAUGUTT against Mob3b reads -1.34.
The result for GGAGAGUAUCUGAAGUUUCTT against Jak2 reads 1.8; that for GGAAAAAAGAUGAAUUGCCTT against Cbx8, 1.63.
For the sequence GCGGUUUCGAACAAUCACGTT against Rab8a, the z-score was -2.4 (active).
As to GGAAAAUCAUGGGAGCCUUTT against Lpo, the z-score is -0.435.
The result for CGAAGGGAUUGAUUUGACUTT against Kars reads -0.324; that for GGAAUCAUCUUUGUGGAGATT against Nudt22, -0.733.
The result for GGAUUCAGGGAACAGCAAUTT against Ntrk3 reads -3.08 (active); that for GGAGAAAUCAAGCAAAGAUTT against Soat1, -0.0846.
The value for GGUUCGAUGUCCAGUCACUTT against Ppp2ca was -1.41; that for GGAAAGAUUCAAAGAACCUTT against Rpia was 1.45; that for GGCGUAAAAUUCAAACUCATT against Cr2 was 1.02.
Consider GGAUAAUUGGGAUGAUGACTT against Sem1, for which the z-score is -2.24 (active).
Take GGAGUUGCCAUGCUCAACATT against Olfr808: the z-score is 0.193.
Regarding GGAACAGUCUGAAAUACACTT against Usp18, the z-score was -0.907.
On to CGAGCAUGCUGAAAAGACCTT against Steap1, for which the z-score is -0.826.
The value for GGAGGAGAGAACAAAAUGUTT against Itgb1bp2 was 0.839.
The result for GGGUACCUCGUGGUACAUUTT against Rapgef3 reads 0.352.
The result for GGUGCUAAGCAUGAAGCCUTT against Stk16 reads -1.01; that for GGGUGACAGGUUGAUCUCATT against Tcn2, -2.11 (active).
For GGAGCUCCAUGACAUGUUUTT against Stx3, the z-score is -0.37.
The value for GCCUGCACUGUUGAACUAGTT against Tomm40l was -1.09; that for GGUCAUGGGACAGCAAAUGTT against Tmco6 was -1.67.
Regarding GGGAACAAAUUCAUUGUAUTT against Eny2, the z-score is 2.26 (active).
The value for UAGCCACUCAUCAUUCUAATT against Gm10319 was 0.964; that for GCUCCUCCAGAUACAUGCUTT against Tbrg1 was -0.741; that for GUGUCAACCUAAGCUUGGCTT against Tlx3 was -1.19.
Consider GGCUCCAAGUCUACACAACTT against Dnajc6, for which the z-score was 2.82 (active).
The value for GGUGCCUCAGAGUAAAUAUTT against Cdk2ap1 was -0.895.
The value for GCCCAAAAAGGAAUUAAUUTT against Pak3 was -0.176; that for GGAAGAUUAUAUUGAGAGATT against Bnip3 was 1.11; that for CCACUCAAGCGGUAAGGAUTT against Slc22a1 was 4.16 (active).
For GGUGGUUCACAAAUACUGUTT against Agtpbp1, the z-score was 0.264.
The result for GGUUGGAAAUGACUAAUAATT against Slco6c1 reads -1.01; that for GGAGGAAAAUGUCCUUGUUTT against Pth, 0.25.
